About 1,400 (1.6%) of roughly 86,000 compounds were called active. This excerpt belongs to a sample that is enriched for actives. Unmarked numbers belong to inactive results. Rule as the data show it: active = inhibition above about 50%; inactive = the rest.
Molecular target: Estrogen receptor (Homo sapiens) (UniProt P03372)
Experiment: blockers of SRC-1 peptide recruitment to ERα – biochemical, TR-FRET, ERα LBD, estradiol-bound, primary screen (AID 629);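 also: 0% = receptor plus peptide control and 100% = peptide only without receptor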
Settings: TR-FRET ER-alpha LBD / SRC-1 peptide, at 25.6 µM, active compounds read high

Chain of Estrogen receptor (Homo sapiens) (P03372 whole entry, looked up, the tested form may be a part): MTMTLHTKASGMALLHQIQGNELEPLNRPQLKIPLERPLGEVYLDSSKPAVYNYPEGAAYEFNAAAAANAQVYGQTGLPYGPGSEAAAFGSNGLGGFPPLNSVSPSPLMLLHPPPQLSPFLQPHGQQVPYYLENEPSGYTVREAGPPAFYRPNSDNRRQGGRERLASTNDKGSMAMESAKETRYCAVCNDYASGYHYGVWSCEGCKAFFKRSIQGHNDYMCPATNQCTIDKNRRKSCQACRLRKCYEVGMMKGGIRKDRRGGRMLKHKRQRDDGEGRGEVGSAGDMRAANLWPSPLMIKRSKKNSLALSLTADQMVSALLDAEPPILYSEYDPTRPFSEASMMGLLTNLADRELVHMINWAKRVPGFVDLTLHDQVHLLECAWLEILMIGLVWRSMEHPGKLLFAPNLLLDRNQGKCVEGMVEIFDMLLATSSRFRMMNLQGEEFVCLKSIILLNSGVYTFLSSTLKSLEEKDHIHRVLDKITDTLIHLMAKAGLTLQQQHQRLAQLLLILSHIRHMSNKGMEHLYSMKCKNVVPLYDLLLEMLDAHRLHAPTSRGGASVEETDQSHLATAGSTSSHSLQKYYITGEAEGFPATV

| Structure (SMILES) | inhibition |
| --- | --- |
| Cc1cc(N2CCN(S(=O)(=O)c3ccc(C)c(C)c3)CC2)c2ccccc2n1 | 16.1% |
| CCOC(=O)c1c(NC(=O)c2ccc(Br)o2)sc2c1CCCC2 | 7.77% |
| Cc1nc2sc(C(c3ccco3)N3CCOCC3)c(O)n2n1 (stereo unspecified) | -24% |
| Cc1cc(C)c2c(n1)nn1c(-n3ccnc3)cc(C)nc21 | 4.13% |
| Cc1ccc(CN(C(=O)c2sc3ccccc3c2Cl)C2CCS(=O)(=O)C2)cc1 (stereo unspecified) | 6.88% |
| COc1ccc(-c2nnc(SCC(=O)c3ccco3)n2-c2ccccc2)cc1 | 11% |
| COc1ccc(-c2nn3c(-c4ccccc4)nnc3s2)cc1OC | 3.83% |
| CCOC(=O)N1CCN(C(=O)c2nn(-c3ccc(C)cc3)c(=O)c3c2c2ccccc2n3C)CC1 | 58.7% [fluorescence artefact?] (active) |
| CC(=O)c1cccc(NC(=O)Nc2ccc(C)cc2)c1 | 4.59% |
| Cc1cccc(N(C(=O)c2ccc(CN3CCOCC3)o2)C(C(=O)NC2CCCCC2)c2ccc(F)cc2)c1 (stereo unspecified) | 2.65% |
| Cc1ccc2nc(SC(C)C(=O)NCc3ccco3)[nH]c2c1 (stereo unspecified) | 0.42% |
| CS(=O)(=O)N(CC(=O)NCc1ccco1)c1ccc2c(c1)OCO2 | 53.8% (active) |
| CC1(C)CCc2nc(SCc3ccccc3)c(C#N)cc2C1 | -2.01% |
| O=C(CCN1CCc2ccccc2C(O)(c2ccccc2)C1)c1ccc2c(c1)OCCO2 (stereo unspecified) | 6.71% |
| Brc1ccc(-c2nnc(-c3ccccc3)o2)o1 | 12.2% |
| CCOc1cc(N2CCOCC2)c(OCC)cc1NC(=O)COc1cccc2cccnc12 | 94.2% [fluorescence artefact?] (active) |
| COc1ccc(CNC(=O)c2cc3c(=O)n4ccccc4nc3n(CC3CCCO3)c2=N)cc1 (stereo unspecified) | 3.23% |
| CCCCOc1ccc(C(=O)NCc2ccncc2)cc1 | 1.95% |
| O=S(=O)(NCC1OCCc2ccccc21)c1ccccc1 (stereo unspecified) | -3.46% |
| Cc1cc(C)c2c(n1)nn1c(N3CCN(c4cccc(Cl)c4)CC3)cc(C)nc21 | 73.8% (active) |
| Cn1c2ccccc2c2c(C(=O)N3CCN(c4ccc(F)cc4)CC3)cn(C3CCCC3)c(=O)c21 | 8.84% |
| O=C(NCc1ccccc1)[C@@H]1CSC2c3ccccc3C(=O)N21 (stereo partly specified) | 6.25% |
| Cc1ccc(Cn2c(C)nc3c(c2=O)c2nc4ccccc4nc2n3Cc2ccco2)cc1 | 45.1% |

| Structure (SMILES) | inhibition |
| --- | --- |
| CCOc1cccc(-c2nn3c(-c4ccccn4)nnc3s2)c1 | 2.04% |
| COc1ccc(C)c2sc(=NC(=O)c3ccc(C#N)cc3)n(C)c12 | 79.7% [fluorescence artefact?] (active) |
| CNC(=O)c1c(NC(=O)c2ccc(S(=O)(=O)N3CCOCC3)cc2)sc2c1CCC2 | 94.5% [fluorescence artefact?] (active) |
| CC(C)(C)C(=O)Cn1c(NCCO)nc2ccccc21 | -7.55% |
| O=C(NCc1ccco1)c1cnn2c(C(F)(F)F)cc(-c3ccco3)nc12 | 6.58% |
| Cc1cc(C)nc(N2CCN(c3ncnc4c3oc3ccccc34)CC2)n1 | 16.1% |
| COc1ccc(CN(C(=O)CSc2nnc(-c3ccc(OC)c(OC)c3)o2)c2ccc(F)cc2)cc1 | -6.76% |
| O=S(=O)(Cc1cc(Sc2ccccc2)nc(-c2ccccc2)n1)c1ccccc1 | -0.05% |
| Cc1cc(=O)oc2cc(OCC3CC(c4ccccc4Cl)=NO3)ccc12 (stereo unspecified) | 3.5% |
| CCOc1ccc(-c2nnc(-c3ccco3)o2)cc1 | -0.96% |
| Cc1cc2c(c(=O)n1Cc1ccco1)C(c1ccccc1)C(C#N)=C(N)O2 (stereo unspecified) | -11.1% |
| COc1ccc(C2CC(c3cccs3)=Nc3ccccc3S2)cc1OC (stereo unspecified) | 15.7% |
| Clc1ccc(COn2c(-c3ccc(Cl)cc3Cl)nc3ncccc32)cc1 | 27.7% |
| CCOC(=O)Cc1csc(NC(=O)CSc2nnc(-c3cccnc3)n2Cc2ccco2)n1 | -5.63% |
| Cc1nc(C)c(C(=O)Nc2cccc(C)c2C)o1 | 23.7% |
| Cc1cnc(C(=O)OCC(=O)Nc2ccc(Cl)cc2Cl)cn1 | -9.26% |
| Cc1nnc2sc(-c3ccco3)nn12 | 0.95% |
| Cc1cccc(N2CCN(C(c3ccc(N(C)C)cc3)c3nnnn3C(C)(C)C)CC2)c1C (stereo unspecified) | 1.11% |
| CCOc1ccccc1C(=O)NCc1ccco1 | 10.6% |
| COc1ccc(-n2c(SCC(=O)Nc3ccc4c(c3)OCO4)nnc2C(C)N2CCCCC2)cc1 (stereo unspecified) | 55.2% (active) |
| COc1cc(-c2nc(-c3ccncc3)no2)cc(OC)c1OC | -8.51% |
| Cc1cc(C)c(NC(=O)CN2CCOCCOCCOCCOCC2)c(C)c1 | 3.92% |
| C=C(C)Cn1c(SCC(=O)NCc2ccco2)nc2sc3c(c2c1=O)CCC3 | 7.04% |

| Structure (SMILES) | inhibition |
| --- | --- |
| CS(=O)(=O)N(CC(=O)N1CCN(Cc2ccc3c(c2)OCO3)CC1)c1ccc2c(c1)OCO2 | 2.04% |
| CCCNC(=O)CN(Cc1ccccc1F)S(=O)(=O)c1ccc(C)cc1 | 5.89% |
| COC(=O)/C(NC(C)=O)=C(\C)c1ccc(Cl)cc1 | -8.11% |
| Cc1nc2c(c(=O)n1Cc1ccco1)c1nc3ccccc3nc1n2Cc1ccccc1 | 79.5% (active) |
| O=S(=O)(NN=C1CCCCCCC1)c1ccc(Br)cc1 | -3.65% |
| CC1CCc2c(sc(NC(=O)c3ccc(Cn4cc(Br)cn4)o3)c2C(N)=O)C1 (stereo unspecified) | 50.6% (active) |
| Cc1nn(C)cc1CNC(=O)Nc1ccc(Cl)cc1 | 5.21% |
| O=C(NCCN1CCN(Cc2ccccc2)CC1)c1cc2c(=O)[nH]c3ccccc3c2s1 | 24.2% |
| CCOC(=O)C1=C(C)NC(SC)=NC1c1ccccc1 (stereo unspecified) | -2.42% |
| Cc1cccn2c(=O)c(/C=C(\C#N)S(=O)(=O)c3ccc(Cl)cc3)c(N3CCC(C(N)=O)CC3)nc12 | -0.02% |
| CCOc1ccccc1/C=c1\sc2nc(-c3ccco3)nn2c1=O | 57.2% (active) |
| CC(C)(C)c1cc(=O)n2c(nc3ccccc32)[nH]1 | 11.3% |
| CCCCOc1ccccc1/C=c1/sc2nc(-c3oc4ccccc4c3C)nn2c1=O | 50% (active) |
| Cc1nc(-c2ccc(NC(=O)c3cccs3)cc2)cs1 | -16.8% |
| CCc1ccc(CNC(=O)CCc2nc(-c3cccs3)no2)cc1 | 0.94% |
| COc1ccc2[nH]c(=O)c(-c3noc(-c4ccc(F)cc4)n3)cc2c1 | 72.5% [fluorescence artefact?] (active) |
| CC(C)CCNC(=O)CC1C(=O)N(Cc2ccccc2)C(C)c2nc3ccccc3n21 (stereo unspecified) | -8.13% |
| CCCCNC(=O)C1(c2ccc(OC)cc2)CCOCC1 | 25.4% |
| COc1ccc(Cl)cc1NC(=O)c1oc(C)nc1C | 53.9% (active) |
| O=C(CN1CCN(S(=O)(=O)c2ccc(F)cc2)CC1)Nc1ccccc1F | 64.5% [fluorescence artefact?] (active) |
| CN(C)c1ccnc2sc3c(=O)n(-c4ccc(Cl)cc4)cnc3c12 | 42.5% |
| COc1cc2c(cc1NC(=O)CN1CCN(S(=O)(=O)c3ccc(F)cc3)CC1)oc1ccccc12 | 14.2% |
| NC(=O)C1(N2CCCCC2)CCN(C2CC(=O)N(Cc3ccc(N4CCCC4=O)cc3)C2=O)CC1 (stereo unspecified) | -9.78% |

| Structure (SMILES) | inhibition |
| --- | --- |
| COc1ccc(CCn2c(=N)c(C(=O)NCc3ccco3)cc3c(=O)n4cccc(C)c4nc32)cc1 | 65.7% [fluorescence artefact?] (active) |
| O=C(COC(=O)CCC(=O)c1cccs1)NCc1ccco1 | 71.3% (active) |
| CCOc1ccccc1C(=O)NC1CC2CCCC(C1)N2Cc1ccccc1 (stereo unspecified) | 1.91% |
| O=C(Nc1ccc2c(c1)OCCO2)c1ccncc1 | -22.6% |
| COc1ccccc1NC(=O)CN1CCN(S(=O)(=O)c2ccc(Br)cc2)CC1 | 39.3% |
| O=c1/c(=C/c2ccc(CNS(=O)(=O)c3ccccc3)o2)sc2n1CCN=2 | 51.2% [fluorescence artefact?] (active) |
| CCOC(=O)N1CCN(C(=O)CSc2ccc(Cl)cc2)CC1 | -2.04% |
| Oc1c(C(c2ccccn2)N2CCOCC2)ccc2cccnc12 (stereo unspecified) | 70% [fluorescence artefact?] (active) |
| CCCc1nc(NCc2ccc3c(c2)OCO3)c2nnn(Cc3ccccc3Cl)c2n1 | 0.25% |
| CCCC(C)n1[nH]c(=O)c2c(C)cc(C)nc21 (stereo unspecified) | -5.08% |
| COc1ccc(S(=O)(=O)Nc2ccc(F)cc2)c(C)c1C | 10.1% |
| O=C(Nc1nncs1)c1cccc(S(=O)(=O)N2CCCCC2)c1 | -7.35% |
| O=C(c1cc2sccc2n1Cc1ccc(F)cc1)N1CCc2ccccc21 | -24.7% |
| O=C(OCC#CCSc1nnc(-c2ccncc2)o1)c1sc2ccccc2c1Cl | -0.24% |
| C=CCc1ccc(OCCOc2cccc(/C=N/n3cnnc3)c2)c(OC)c1 | -8.6% |
| Cc1cc(C)c2c(n1)nn1c(N3CCOCC3)cc(C)nc21 | 10.7% |
| Cc1cccc(-c2noc(-c3ccc(F)cc3)n2)c1 | -21.4% |
| CCN(CC)CC(=O)c1c[nH]c2ccc(OC)cc12 | -8.61% |
| C=CCn1c(CC(=O)Nc2cccc(OC)c2)nnc1SCC(=O)NC1CCCCC1 | -5.03% |
| CCCc1ccc(-c2csc(NC(=O)Cc3cccs3)n2)cc1 | 7.36% |
| c1ccc(-c2nc(NCc3ccco3)c3ccccc3n2)cc1 | 2.5% |
| Cc1nc(N2CCN(c3ncccn3)CC2)c2oc3ccccc3c2n1 | 54.3% [fluorescence artefact?] (active) |

From PubChem BioAssay AID629 (Emory University Molecular Libraries Screening Center, 2007)
